Test results reported in PubChem BioAssay (Tox21).
Values joined by “and” are separate entries in the source; they are usually repeats but may differ in a detail not shown here. Equal entries are not always repeated. Results filed as inconclusive are left out. Entries that show only a call come without a potency. A structure can be active in one record and inactive in another. Active and inactive are the calls of the source. Unless noted, calls follow the shape of the full dose curve.

What was measured:
[1] = Nuclear factor erythroid 2-related factor 2/antioxidant responsive element (Nrf2/ARE) small molecule agonists: qHTS cell viability counter screen in human keratinocytes (AID 1919968; active = well fitted curve in the direction sought with a large enough effect in the repeat runs; an effect the other way counts as inactive or inconclusive; also: nearly all actives have a fitted effect of over 55% in size; also: potency is read from the fitted curve at half-maximal effect)
Summary of the method: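 Cells of the KeratinoSens line were plated at 1,500 per well and left for 5 h before compound transfer from DMSO stocks. After a 23 h incubation (37 C, 5% CO2), CellTiter-Fluor was added. Signal was taken as fluorescence intensity 1 h later.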

[2] = target: Gonadotropin-releasing hormone receptor (Homo sapiens) (UniProt P30968); assay: Human gonadotropin-releasing hormone receptor (GnRHR) small molecule agonists, calcium flux assay in GnRHR-HEK293 cells (AID 1920063); also: nearly all actives have a fitted effect of over 35% in size
Gonadotropin-releasing hormone receptor (Homo sapiens), sequence (P30968 whole entry, looked up): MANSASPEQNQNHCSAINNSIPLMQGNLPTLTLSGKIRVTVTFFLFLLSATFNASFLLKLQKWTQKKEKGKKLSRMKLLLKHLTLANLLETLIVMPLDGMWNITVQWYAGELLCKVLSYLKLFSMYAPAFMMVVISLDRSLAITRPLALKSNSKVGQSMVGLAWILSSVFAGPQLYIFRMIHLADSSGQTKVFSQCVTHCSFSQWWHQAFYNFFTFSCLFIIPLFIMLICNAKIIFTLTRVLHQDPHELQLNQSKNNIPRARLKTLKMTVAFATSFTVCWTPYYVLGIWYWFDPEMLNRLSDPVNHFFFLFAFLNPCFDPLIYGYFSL
Summary of the method: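 Compounds dissolved in DMSO are pin-transferred onto dye-loaded GnRHR-HEK293 cells, which were seeded 18 h before at 37 C/5% CO2. Calcium signal is read as fluorescence intensity at 1 s intervals for 3 min.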

[3] = target: KiSS-1 receptor (Homo sapiens) (UniProt Q969F8); assay: Human kisspeptin (KISS1R) small molecule agonists, calcium flux assay in KISS1R-HEK293 cells (AID 1920064; active = well fitted curve in the direction sought with a large enough effect in the repeat runs; an effect the other way counts as inactive or inconclusive)
KiSS-1 receptor (Homo sapiens), sequence (Q969F8 whole entry, looked up): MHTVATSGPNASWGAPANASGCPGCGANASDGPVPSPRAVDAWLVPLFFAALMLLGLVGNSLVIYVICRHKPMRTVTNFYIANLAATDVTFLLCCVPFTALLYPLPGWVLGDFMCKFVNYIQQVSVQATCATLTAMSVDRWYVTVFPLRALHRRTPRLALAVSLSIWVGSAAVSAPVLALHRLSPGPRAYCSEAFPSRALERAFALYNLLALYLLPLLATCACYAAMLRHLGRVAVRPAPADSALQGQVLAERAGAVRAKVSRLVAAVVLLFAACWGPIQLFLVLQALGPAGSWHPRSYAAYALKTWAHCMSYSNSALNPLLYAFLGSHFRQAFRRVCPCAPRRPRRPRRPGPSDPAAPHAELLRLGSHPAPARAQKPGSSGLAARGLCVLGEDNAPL
Summary of the method: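 Cell line: HEK293, stable human KISS1R. Dye loading 1 h at 37 C after 18 h culture. Read: kinetic fluorescence, 480/540 nm, 3 min at 1 s intervals.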

[4] = G protein-coupled receptor (GPCR) small molecule agonists, calcium flux assay: HEK293 wild type cell line counter screen (AID 1920065)
Summary of the method: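 Tox21 10K compounds, 15 concentrations each in triplicate, pin-transferred in DMSO onto dye-loaded cells; kinetic read at 480/540 nm for 3 min, 1 s intervals.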

[5] = p53 small molecule agonists, cell-based qHTS assay with human liver microsomes (AID 1963577)
Summary of the method: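 Fluorescence of the beta-lactamase reporter in p53RE-bla cells, detected with LiveBLAzer substrate (2 h, room temperature, dark), served as the read-out after 16 h compound exposure at 37 C with human liver microsomes and NADPH, each 0.5 mg/mL final.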

[6] = p53 small molecule agonists, cell-based qHTS assay with rat liver microsomes (AID 1963578)
Summary of the method: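 Cells carrying a p53 response element–beta-lactamase reporter were plated and rested 5 h, then dosed with compound in DMSO plus rat liver microsomes and NADPH, each at 0.5 mg/mL final. After 16 h at 37 C, LiveBLAzer substrate was added for 2 h.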

[7] = p53 small molecule agonists, cell-based qHTS assay with human liver microsomes: qHTS cell viability counter screen (AID 1963579); also: nearly all actives have a fitted effect of over 45% in size; also: potency is read from the fitted curve at half-maximal effect
Summary of the method: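 Cytotoxicity counter screen: p53RE-bla, 4,000 cells/well; 5 h settle, 37 C/5% CO2; cpd + HLM 0.5 mg/mL + NADPH 0.5 mg/mL (final); 16 h, 37 C; CellTiter-Glo, 30 min RT, luminescence.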

[8] = p53 small molecule agonists, cell-based qHTS assay with rat liver microsomes: qHTS cell viability counter screen (AID 1963580); also: nearly all actives have a fitted effect of over 45% in size
Summary of the method: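 Cytotoxicity counter screen: intracellular ATP read by CellTiter-Glo luminescence in the p53 reporter wells. HCT-116 p53RE-bla cells were treated for 16 h at 37 C alongside rat liver microsomes and NADPH, each 0.5 mg/mL final.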

[9] = p53 small molecule agonists, cell-based qHTS assay: qHTS cell viability counter screen (AID 1963581); also: nearly all actives have a fitted effect of over 45% in size
Summary of the method: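 ATP content measured by luminescence in HCT-116 p53RE-bla cells treated 16 h at 37 C, same wells as the reporter screen.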

[10] = p53 small molecule agonists, cell-based qHTS assay (AID 1963582; active = well fitted activation curve with a large enough effect in the signal ratio in the repeat runs, not every such curve was filed as active; the % refers to the signal ratio)
Summary of the method: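 16 h compound exposure (37 C) of p53 response element–bla cells, preceded by 5 h recovery at 37 C/5% CO2; read-out via LiveBLAzer B/G FRET substrate, 2 h RT, fluorescence intensity.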

[11] = cAMP Responsive Elements (CRE) small molecule agonists, cell-based qHTS assay (AID 1963590)
Summary of the method: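 HEK 293T cells stably bearing CRE-bla were plated at 2,000 cells per well and rested 18 h. Compounds, positive controls or DMSO were added for 3 h at 37 C. LiveBLAzer B/G substrate was then loaded for 2 h at room temperature.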

[12] = cAMP Responsive Elements (CRE) small molecule antagonists, cell-based qHTS assay (AID 1963591; active = well fitted inhibition curve with a large enough effect in the signal ratio in the repeat runs, not every such curve was filed as active; the % refers to the signal ratio)
Summary of the method: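 First, CRE-bla HEK293T cells settled 18 h at 37 C. Next, compound and 0.25 uM final NKH477 were applied for 3 h. Last, LiveBLAzer B/G substrate was loaded for 2 h at room temperature.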

[13] = target: Beta-2 adrenergic receptor (Homo sapiens) (UniProt P07550); assay: Adrenergic beta2 receptor (ADRB2) small molecule antagonists, cell-based qHTS assay (AID 1963592); also: series mostly up to about 92 µM; nearly all actives have a fitted effect of over 50% in size
Beta-2 adrenergic receptor (Homo sapiens), sequence (P07550 whole entry, looked up): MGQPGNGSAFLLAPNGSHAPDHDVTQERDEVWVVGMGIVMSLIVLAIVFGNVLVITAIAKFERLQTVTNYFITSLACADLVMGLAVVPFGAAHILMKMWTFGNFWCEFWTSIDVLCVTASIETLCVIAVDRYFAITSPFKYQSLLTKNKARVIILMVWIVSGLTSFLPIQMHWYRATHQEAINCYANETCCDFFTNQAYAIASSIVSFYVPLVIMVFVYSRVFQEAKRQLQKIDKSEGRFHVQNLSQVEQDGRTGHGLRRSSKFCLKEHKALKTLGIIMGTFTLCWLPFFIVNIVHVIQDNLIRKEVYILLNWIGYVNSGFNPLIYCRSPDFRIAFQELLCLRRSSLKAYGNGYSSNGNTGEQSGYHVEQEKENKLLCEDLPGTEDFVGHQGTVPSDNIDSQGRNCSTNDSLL
Summary of the method: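 Assay format: CHO-ADRB2 cells, 18-20hr seeding at 37C/5% CO2, then compound plus 1nM isoproterenol agonist mix for 0.5hr RT. Homogeneous time-resolved fluorescence cAMP detection after 1hr, expressed as 665/615 nm ratio.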

[14] = target: Beta-2 adrenergic receptor (Homo sapiens) (UniProt P07550); assay: Adrenergic beta2 receptor (ADRB2) small molecule agonists, cell-based qHTS assay (AID 1963593);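 also: CHO cells stably overexpressing human ADRB2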
Summary of the method: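 CHO cells stably over-expressing ADRB2 were plated overnight at 37C, then dosed with compounds plus a stimulation mix containing 100uM IBMX and 25uM Ro-20-1724 for 0.5hr at room temperature. cAMP was measured by HTRF competition, 1hr.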

[15] = target: D(2) dopamine receptor (Homo sapiens) (UniProt P14416); assay: Dopamine D2 receptor (DRD2) small molecule agonists, cell-based qHTS assay (AID 1963594); also: nearly all actives have a fitted effect of over 35% in size
D(2) dopamine receptor (Homo sapiens), sequence (P14416 whole entry, looked up): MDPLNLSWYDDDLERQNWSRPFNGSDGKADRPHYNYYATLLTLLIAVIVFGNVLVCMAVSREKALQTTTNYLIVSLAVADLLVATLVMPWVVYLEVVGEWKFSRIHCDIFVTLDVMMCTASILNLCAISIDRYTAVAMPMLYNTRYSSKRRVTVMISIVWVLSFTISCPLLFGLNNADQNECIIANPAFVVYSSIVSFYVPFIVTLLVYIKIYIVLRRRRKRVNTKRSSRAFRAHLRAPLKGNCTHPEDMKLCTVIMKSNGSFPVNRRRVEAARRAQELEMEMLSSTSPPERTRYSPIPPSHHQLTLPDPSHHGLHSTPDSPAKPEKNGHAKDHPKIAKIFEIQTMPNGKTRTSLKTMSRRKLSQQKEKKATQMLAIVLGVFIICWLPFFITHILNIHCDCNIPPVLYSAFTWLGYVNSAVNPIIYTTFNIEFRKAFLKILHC
Summary of the method: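 cAMP accumulation in DRD2-HEK293 cells measured by HTRF after 1 h detection; compounds added 10 min before NKH477 (200nM […]) forskolin-analogue stimulation, 30 min at room temperature, with Ro20-1724 present at 0.1 mM final.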

[16] = target: 5-hydroxytryptamine receptor 2A (Homo sapiens) (UniProt P28223); assay: 5-hydroxytryptamine receptor 2A (HTR2A) small molecule agonists, cell-based qHTS assay (AID 1963587); also: nearly all actives have a fitted effect of over 30% in size
5-hydroxytryptamine receptor 2A (Homo sapiens), sequence (P28223 whole entry, looked up): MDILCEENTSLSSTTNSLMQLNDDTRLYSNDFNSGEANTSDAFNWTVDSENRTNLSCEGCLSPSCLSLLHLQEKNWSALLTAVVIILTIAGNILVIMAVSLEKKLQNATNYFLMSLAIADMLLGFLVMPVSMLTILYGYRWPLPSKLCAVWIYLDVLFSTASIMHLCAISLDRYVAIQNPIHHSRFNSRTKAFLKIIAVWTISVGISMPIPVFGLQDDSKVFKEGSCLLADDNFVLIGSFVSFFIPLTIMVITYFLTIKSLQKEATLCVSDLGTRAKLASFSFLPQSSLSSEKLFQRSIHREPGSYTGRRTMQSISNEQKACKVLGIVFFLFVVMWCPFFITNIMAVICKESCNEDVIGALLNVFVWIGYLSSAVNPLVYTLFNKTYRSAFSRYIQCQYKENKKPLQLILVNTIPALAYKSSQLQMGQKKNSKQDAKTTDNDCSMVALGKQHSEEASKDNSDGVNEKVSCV
Summary of the method: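 Kinetic calcium-flux fluorescence (2 min, 1 sec intervals) after compound addition in agonist mode. HTR2A-CHO cells were cultured 18 h, then dye-loaded 1 h at 37 C.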

[17] = target: Muscarinic acetylcholine receptor M1 (Homo sapiens) (UniProt P11229); assay: Cholinergic receptor muscarinic 1 (CHRM1) small molecule antagonists, cell-based qHTS assay (AID 1963588); also: nearly all actives have a fitted effect of over 40% in size
Muscarinic acetylcholine receptor M1 (Homo sapiens), sequence (P11229 whole entry, looked up): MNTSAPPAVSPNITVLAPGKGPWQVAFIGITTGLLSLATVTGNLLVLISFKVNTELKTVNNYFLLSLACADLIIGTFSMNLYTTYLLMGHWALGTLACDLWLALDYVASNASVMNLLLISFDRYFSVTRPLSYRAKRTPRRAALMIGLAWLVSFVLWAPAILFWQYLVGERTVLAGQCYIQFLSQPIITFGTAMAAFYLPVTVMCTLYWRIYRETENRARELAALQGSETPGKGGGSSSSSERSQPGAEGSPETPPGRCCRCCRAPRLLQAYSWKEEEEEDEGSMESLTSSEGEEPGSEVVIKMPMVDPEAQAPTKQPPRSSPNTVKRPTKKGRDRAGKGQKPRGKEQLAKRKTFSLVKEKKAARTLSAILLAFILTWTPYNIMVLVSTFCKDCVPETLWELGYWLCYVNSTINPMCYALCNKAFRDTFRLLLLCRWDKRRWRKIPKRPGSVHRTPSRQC
Summary of the method: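 Compounds were tested at 15 concentrations in three independent runs. Dye-loaded CHRM1-CHO cells were exposed 5 min at room temperature before stimulation by acetylcholine added at 50nM. Intracellular calcium was read kinetically on FDSS for 3 min.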

[18] = target: Muscarinic acetylcholine receptor M1 (Homo sapiens) (UniProt P11229); assay: Cholinergic receptor muscarinic 1 (CHRM1) small molecule agonists, cell-based qHTS assay (AID 1963589); also: nearly all actives have a fitted effect of over 35% in size
Summary of the method: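 Homogeneous fluorescence calcium flux, agonist mode. Human M1-expressing CHO cells; compound dosed at 15 concentrations, three independent runs; signal sampled every 1 sec.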

[19] = target: D(2) dopamine receptor (Homo sapiens) (UniProt P14416); assay: Dopamine D2 receptor (DRD2) small molecule antagonists, cell-based qHTS assay (AID 1963595; active = well fitted inhibition curve with a large enough effect in the signal ratio in the repeat runs, with a control signal flat; the % refers to the signal ratio; also: potency is read from the fitted curve at half-maximal effect)
Summary of the method: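 Readout: HTRF cAMP, cAMP-d2 competing with cellular cAMP for anti-cAMP cryptate, read after 1 h. Cells: DRD2-HEK293. Conditions: 0.1 mM Ro20-1724, 12 nM quinpirole, 200 nM NKH477, 30 min RT.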

[20] = target: 5-hydroxytryptamine receptor 2A (Homo sapiens) (UniProt P28223); assay: 5-hydroxytryptamine receptor 2A (HTR2A) small molecule antagonists, cell-based qHTS assay (AID 1963586); also: nearly all actives have a fitted effect of over 45% in size
Summary of the method: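 CHO cells stably expressing human HTR2A were plated for 18 h at 37 C, then loaded with calcium dye for 1 h. Compounds were preincubated 5 min at room temperature before DOI (4 nM solution) was added. Kinetic fluorescence was read for 3 min.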

Compound	Potency [1]	Potency [2]	Potency [3]	Potency [4]	Potency [5]	Potency [6]	Potency [7]	Potency [8]	Potency [9]	Potency [10]	Potency [11]	Potency [12]	Potency [13]	Potency [14]	Potency [15]	Potency [16]	Potency [17]	Potency [18]	Potency [19]	Potency [20]
COc1ccc2cc(CCC(C)=O)ccc2c1	inactive	inactive	inactive	inactive	inactive	inactive	inactive	inactive	inactive	inactive	inactive	inactive	inactive	inactive	inactive					
Oc1ccc(N=Nc2ccccc2)cc1	55.2 µM (active)	inactive	inactive	inactive	inactive	inactive	inactive	inactive		inactive	inactive	inactive			inactive	inactive	inactive	inactive	inactive	
C(=C\c1ccccc1)/CN1CCN(C(c2ccccc2)c2ccccc2)CC1	13.3 µM (active)	inactive	inactive	inactive	inactive	inactive	inactive	inactive	inactive	inactive			inactive		inactive					
CCCCCSCCCCC	inactive	inactive	inactive	inactive	inactive	inactive	inactive	inactive	inactive		inactive	inactive		inactive		inactive	inactive	inactive	inactive	inactive
CCCCNc1cc(C(=O)O)cc(S(N)(=O)=O)c1Oc1ccccc1	inactive	inactive	inactive	inactive	inactive	inactive	inactive	inactive	inactive	inactive	inactive	inactive	inactive		inactive			inactive	inactive	
Nc1ccn([C@H]2CS[C@@H](CO)O2)c(=O)n1	inactive	inactive	inactive	inactive	inactive	inactive	inactive	inactive	inactive	inactive		inactive	inactive	inactive					inactive	
CN(C)CCCN1c2ccccc2CCc2ccc(Cl)cc21	61.1 µM (active)	inactive	inactive	inactive	inactive	inactive	40.8 µM (active) and inactive	inactive	inactive		inactive	inactive	inactive	inactive	inactive				61.1 µM (active) and 18.8 µM (active)	
